Results as given in PubChem BioAssay (EPA / NIEHS).
Values joined by “and” are separate entries in the source; they are usually repeats but may differ in a detail not shown here. Equal values may be shown once. Some structures have more than one record in an assay (separate samples or runs), and their calls can disagree. Active and inactive are the calls of the source. The calls were made as follows: active = hit-call score of the fitted dose curve at least 0.9, where 1 is the maximum; inactive = score below 0.9.

Tests used:
[1] = read-out: Cyclin D2 (CCND2), CCND2 (gene 894); assay: LTEA_HepaRG_CCND2: Life Technologies and Expression Analysis (LTEA) Assay for Cyclin D2 (CCND2) using HepaRG (AID 2283449); details: mRNA level, 48 h; actives raise or lower the signal;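 also: CCND2 transcript measured by TaqMan qRT-PCR and normalised to three housekeeping genes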
Outline: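 Chemicals in 0.5% DMSO, eight half-log concentrations from 100 uM top, were applied in duplicate for 48 h to human HepaRG cells in serum-free induction medium. CCND2 mRNA by TaqMan qRT-PCR, normalised to ACTB/GAPDH/POLR2A; bidirectional fit versus DMSO.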

[2] = read-out: Cyclin Dependent Kinase Inhibitor 1A (CDKN1A), CDKN1A (gene 1026); assay: LTEA_HepaRG_CDKN1A: Life Technologies and Expression Analysis (LTEA) Assay for Cyclin Dependent Kinase Inhibitor 1A (CDKN1A) using HepaRG (AID 2283450); details: mRNA level, 48 h; actives raise or lower the signal
Outline: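 Gain or loss of CDKN1A transcript is scored by bidirectional fitting against 0.5% DMSO vehicle. Human HepaRG cultures receive chemicals for 48 h across an 8-point series peaking at 100 uM; expression comes from qRT-PCR.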

[3] = read-out: Cyclin D1 (CCND1), CCND1 (gene 595); assay: LTEA_HepaRG_CCND1: Life Technologies and Expression Analysis (LTEA) Assay for Cyclin D1 (CCND1) using HepaRG (AID 2283451); details: mRNA level, 48 h; actives raise or lower the signal;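 as to AC50: TaqMan qRT-PCR transcript level normalised to ACTB GAPDH and POLR2A housekeeping genes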
Outline: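 Expression change is measured by qRT-PCR in HepaRG cells after 48 h treatment across eight concentrations topping at 100 uM, with duplicate wells and DMSO (0.5%) serving as baseline for bidirectional fitting.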

[4] = read-out: catalase (CAT), CAT (gene 847); assay: LTEA_HepaRG_CAT: Life Technologies and Expression Analysis (LTEA) Assay for catalase (CAT) using HepaRG (AID 2283452); details: mRNA level, 48 h; actives raise or lower the signal;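 as to AC50: TaqMan qRT-PCR signal normalized to ACTB GAPDH and POLR2A housekeeping genes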
Outline: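 HepaRG cells in serum-free induction medium, 0.5% DMSO vehicle, exposed 48 h in duplicate over 8 half-log concentrations from 100 uM. CAT mRNA measured by qRT-PCR, normalized to ACTB, GAPDH, POLR2A; bidirectional fit versus DMSO.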

[5] = read-out: flavin-containing dimethylaniline monooxygenases 3 (FMO3), FMO3 (gene 2328); assay: LTEA_HepaRG_FMO3: Life Technologies and Expression Analysis (LTEA) Assay for flavin-containing dimethylaniline monooxygenases 3 (FMO3) using HepaRG (AID 2283453); details: mRNA level, 48 h; actives raise or lower the signal
Outline: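 Differentiated HepaRG cells in serum-free induction medium, exposed 48 h in duplicate to 8 half-log concentrations up to 100 uM in 0.5% DMSO. FMO3 mRNA by qRT-PCR, normalized to ACTB, GAPDH, POLR2A; bidirectional fit vs DMSO.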

[6] = read-out: Cytochrome P450 (CYP1A1), CYP1A1 (gene 1543); assay: LTEA_HepaRG_CYP1A1: Life Technologies and Expression Analysis (LTEA) Assay for Cytochrome P450 (CYP1A1) using HepaRG (AID 2283454); details: mRNA level, 48 h; actives raise or lower the signal
Outline: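 Using HepaRG cultures with 0.5% DMSO as vehicle, eight-concentration exposures (max 100 uM) lasted 48 h. Transcript levels were measured by TaqMan qRT-PCR and normalized to ACTB, GAPDH and POLR2A.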

[7] = read-out: CFLAR gene, CFLAR (gene 8837); assay: LTEA_HepaRG_CFLAR: Life Technologies and Expression Analysis (LTEA) Assay for CFLAR gene using HepaRG (AID 2283455); details: mRNA level, 48 h; actives raise or lower the signal
Outline: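 Differentiated HepaRG cells in serum-free induction medium were exposed 48 h in duplicate to eight half-log concentrations up to 100 uM in 0.5% DMSO; mRNA measured by TaqMan qRT-PCR, normalized to ACTB, GAPDH, POLR2A; bidirectional fitting versus DMSO.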

[8] = read-out: Forkhead box O1 (FOXO1), FOXO1 (gene 2308); assay: LTEA_HepaRG_FOXO1: Life Technologies and Expression Analysis (LTEA) Assay for Forkhead box O1 (FOXO1) using HepaRG (AID 2283456); details: mRNA level, 48 h; actives raise or lower the signal
Outline: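 Differentiated HepaRG cells, in serum-free induction medium with 0.5% DMSO, exposed 48 h in duplicate to 8-point half-log series from 100 uM. FOXO1 mRNA measured by TaqMan qRT-PCR, normalized to ACTB, GAPDH, POLR2A; bidirectional fit versus DMSO.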

[9] = read-out: growth arrest and DNA damage 45 (GADD45A), GADD45A (gene 1647); assay: LTEA_HepaRG_GADD45A: Life Technologies and Expression Analysis (LTEA) Assay for growth arrest and DNA damage 45 (GADD45A) using HepaRG (AID 2283458); details: mRNA level, 48 h; actives raise or lower the signal
Outline: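 Cells plated and cultured 48 h, switched to serum-free induction medium, then dosed for 48 h (100 uM top, half-log dilutions, 0.5% DMSO). RNA was isolated and transcript measured by Fluidigm qRT-PCR.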

[10] = read-out: Forkhead box O3 (FOXO3), FOXO3 (gene 2309); assay: LTEA_HepaRG_FOXO3: Life Technologies and Expression Analysis (LTEA) Assay for Forkhead box O3 (FOXO3) using HepaRG (AID 2283459); details: mRNA level, 48 h; actives raise or lower the signal
Outline: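 Differentiated human HepaRG cells, 48 h post-plating, exposed in duplicate for 48 h in serum-free induction medium; 8-point half-log series from 100 uM in 0.5% DMSO. FOXO3 mRNA by TaqMan qRT-PCR, normalized to ACTB/GAPDH/POLR2A; bidirectional fit versus DMSO.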

[11] = read-out: ABC Transporter (ABCB1), ABCB1 (gene 5243); assay: LTEA_HepaRG_ABCB1: Life Technologies and Expression Analysis (LTEA) Assay for ABC Transporter (ABCB1) using HepaRG (AID 2283460); details: mRNA level, 48 h; actives raise or lower the signal
Outline: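 HepaRG cells exposed in duplicate for 48 h in serum-free induction medium to eight half-log concentrations up to 100 uM in 0.5% DMSO. ABCB1 mRNA quantified by qRT-PCR, normalised to ACTB, GAPDH and POLR2A; fitted bidirectionally versus DMSO.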

[12] = read-out: growth arrest and DNA damage 45 (GADD45B), GADD45B (gene 4616); assay: LTEA_HepaRG_GADD45B: Life Technologies and Expression Analysis (LTEA) Assay for growth arrest and DNA damage 45 (GADD45B) using HepaRG (AID 2283461); details: mRNA level, 48 h; actives raise or lower the signal
Outline: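 Human HepaRG monolayers receive chemicals for 48 h at eight half-log concentrations, highest 100 uM, in 0.5% DMSO. Expression is measured by TaqMan qRT-PCR and normalized to ACTB, GAPDH and POLR2A.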

[13] = read-out: ABC Transporter (ABCC3), ABCC3 (gene 8714); assay: LTEA_HepaRG_ABCC3: Life Technologies and Expression Analysis (LTEA) Assay for ABC Transporter (ABCC3) using HepaRG (AID 2283462); details: mRNA level, 48 h; actives raise or lower the signal
Outline: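 Transcriptional change of ABCC3 in HepaRG after 48 h treatment, determined by qRT-PCR normalized to endogenous controls. Concentrations spanned eight half-log steps to 100 uM in 0.5% DMSO.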

[14] = read-out: ABC Transporter (ABCB11), ABCB11 (gene 8647); assay: LTEA_HepaRG_ABCB11: Life Technologies and Expression Analysis (LTEA) Assay for ABC Transporter (ABCB11) using HepaRG (AID 2283463); details: mRNA level, 48 h; actives raise or lower the signal
Outline: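 Differentiated human HepaRG cells in serum-free induction medium, dosed in duplicate for 48 h. Eight-point half-log series from 100 uM in 0.5% DMSO; ABCB11 mRNA by qRT-PCR, normalized to ACTB, GAPDH, POLR2A, fitted bidirectionally versus DMSO.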

[15] = read-out: ABC Transporter (ABCC2), ABCC2 (gene 1244); assay: LTEA_HepaRG_ABCC2: Life Technologies and Expression Analysis (LTEA) Assay for ABC Transporter (ABCC2) using HepaRG (AID 2283464); details: mRNA level, 48 h; actives raise or lower the signal
Outline: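 After plating and 48 h culture, HepaRG medium is replaced with serum-free induction medium and chemicals are added (8 concentrations, max 100 uM, 0.5% DMSO) for 48 h. Total RNA then undergoes qRT-PCR for ABCC2 with housekeeping normalization.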

[16] = read-out: Broad substrate specificity ATP-binding cassette transporter ABCG2 (Homo sapiens) (UniProt Q9UNQ0); assay: LTEA_HepaRG_ABCG2: Life Technologies and Expression Analysis (LTEA) Assay for ABC Transporter (ABCG2) using HepaRG (AID 2283465); details: mRNA level, 48 h; actives raise or lower the signal
Outline: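 Differentiated HepaRG cells were exposed for 48 h in serum-free induction medium to 8 half-log concentrations, top 100 uM, in 0.5% DMSO. ABCG2 mRNA was measured by qRT-PCR, normalized to ACTB, GAPDH and POLR2A, with bidirectional fitting versus DMSO.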

[17] = read-out: ATP-citrate lyase (ACLY), ACLY (gene 47); assay: LTEA_HepaRG_ACLY: Life Technologies and Expression Analysis (LTEA) Assay for ATP-citrate lyase (ACLY) using HepaRG (AID 2283466); details: mRNA level, 48 h; actives raise or lower the signal
Outline: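 Differentiated HepaRG cells exposed 48 h in serum-free induction medium to eight half-log concentrations up to 100 uM in 0.5% DMSO, duplicates. Transcript measured by Fluidigm TaqMan qRT-PCR, normalized to ACTB, GAPDH, POLR2A; bidirectional fit versus DMSO.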

[18] = read-out: Peroxisomal acyl-coenzyme A oxidase 1 (ACOX1) gene, ACOX1 (gene 51); assay: LTEA_HepaRG_ACOX1: Life Technologies and Expression Analysis (LTEA) Assay for Peroxisomal acyl-coenzyme A oxidase 1 (ACOX1) gene using HepaRG (AID 2283467); details: mRNA level, 48 h; actives raise or lower the signal
Outline: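 HepaRG cells, plated 48 h then switched to serum-free induction medium, were exposed in duplicate for 48 h to 8-point half-log concentrations up to 100 uM in 0.5% DMSO. ACOX1 mRNA was measured by qRT-PCR, normalized to ACTB/GAPDH/POLR2A, and fitted bidirectionally versus DMSO.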

[19] = read-out: Alkaline Phosphatase, Placental (ALPP) gene, ALPP (gene 250); assay: LTEA_HepaRG_ALPP: Life Technologies and Expression Analysis (LTEA) Assay for Alkaline Phosphatase, Placental (ALPP) gene using HepaRG (AID 2283468); details: mRNA level, 48 h; actives raise or lower the signal
Outline: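 Using human liver HepaRG cells, chemicals are tested in duplicate over 48 h at half-log concentrations topping at 100 uM; phenobarbital 1 mM serves as induction control. ALPP mRNA change by qRT-PCR, bidirectional fit against vehicle.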

[20] = CEETOX_H295R_TESTO: CeeTox H295R High-throughput Steroidogenesis Assay for Testosterone (TESTO) (AID 2283457); details: actives raise or lower the signal
Outline: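 Steroidogenesis in H295R cells following OECD 456 with minor changes; 48 h exposure. Medium testosterone by HPLC-MS/MS, DMSO as baseline, with MTT viability run in parallel.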

Chain of Broad substrate specificity ATP-binding cassette transporter ABCG2 (Homo sapiens) (Q9UNQ0 whole entry, looked up): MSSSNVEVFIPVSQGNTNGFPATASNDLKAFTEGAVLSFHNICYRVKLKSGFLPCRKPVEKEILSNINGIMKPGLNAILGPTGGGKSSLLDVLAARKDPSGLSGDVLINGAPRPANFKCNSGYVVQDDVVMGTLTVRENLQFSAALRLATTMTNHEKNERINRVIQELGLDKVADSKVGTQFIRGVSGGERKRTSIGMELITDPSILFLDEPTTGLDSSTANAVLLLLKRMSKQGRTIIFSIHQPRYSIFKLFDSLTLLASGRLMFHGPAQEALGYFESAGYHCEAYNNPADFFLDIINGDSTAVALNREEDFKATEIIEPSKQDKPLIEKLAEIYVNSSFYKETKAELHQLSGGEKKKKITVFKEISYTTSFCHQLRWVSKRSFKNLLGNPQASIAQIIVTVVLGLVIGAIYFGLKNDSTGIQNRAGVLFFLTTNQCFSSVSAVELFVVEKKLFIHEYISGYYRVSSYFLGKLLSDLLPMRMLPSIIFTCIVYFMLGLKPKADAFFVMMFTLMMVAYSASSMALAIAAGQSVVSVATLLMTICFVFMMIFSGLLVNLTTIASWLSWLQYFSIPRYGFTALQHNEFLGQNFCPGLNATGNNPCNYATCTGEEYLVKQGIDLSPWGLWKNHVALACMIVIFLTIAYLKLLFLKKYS

C[C@]12CC[C@@H]3c4ccc(O)cc4CC[C@H]3[C@@H]1CC[C@@H]2O
outcome [1]: inactive | AC50 [2]: 80.3 µM (active) | outcome [3]: inactive | outcome [4]: inactive | outcome [5]: inactive | AC50 [6]: 66.1 µM (active) | outcome [7]: inactive | outcome [8]: inactive | outcome [9]: inactive | outcome [10]: inactive | AC50 [11]: 6.57 µM (active) | outcome [12]: inactive | outcome [13]: inactive | AC50 [14]: 50 µM (active) | AC50 [15]: 41.2 µM (active) | AC50 [16]: 3.03 µM (active) | outcome [17]: inactive | outcome [18]: inactive | outcome [19]: inactive

CC/C(=C(\c1ccccc1)c1ccc(OCCN(C)C)cc1)c1ccccc1
outcome [1]: inactive | outcome [2]: inactive | AC50 [3]: 28.1 µM (active) and 38.6 µM (active) | AC50 [4]: 51.7 µM (active) | outcome [4]: inactive | AC50 [5]: 27.9 µM (active) and 33.7 µM (active) | AC50 [6]: 26.8 µM (active) and 68.3 µM (active) | AC50 [7]: 64.9 µM (active) and 93.4 µM (active) | AC50 [8]: 69.8 µM (active) | outcome [8]: inactive | outcome [9]: inactive | AC50 [10]: 66.8 µM (active) | outcome [10]: inactive | AC50 [11]: 76.5 µM (active) and 77.8 µM (active) | AC50 [12]: 79.1 µM (active) and 16.7 µM (active) | AC50 [13]: 11.2 µM (active) and 23 µM (active) | AC50 [14]: 26.4 µM (active) and 25.1 µM (active) | AC50 [15]: 82.5 µM (active) and 93.4 µM (active) | outcome [16]: inactive | outcome [17]: inactive | AC50 [18]: 45.8 µM (active) | outcome [18]: inactive | AC50 [19]: 21.5 µM (active) and 23.7 µM (active)

CC=CC(=O)C1=C(C)C=CCC1(C)C
outcome [20]: inactive

CCCCOCCOCCO
outcome [1]: inactive | outcome [2]: inactive | outcome [3]: inactive | outcome [4]: inactive | outcome [5]: inactive | AC50 [6]: 50 µM (active) | outcome [7]: inactive | outcome [8]: inactive | outcome [9]: inactive | outcome [10]: inactive | outcome [11]: inactive | outcome [12]: inactive | outcome [13]: inactive | outcome [14]: inactive | outcome [15]: inactive | outcome [16]: inactive | outcome [17]: inactive | outcome [18]: inactive | outcome [19]: inactive

CC(C)(C)c1cccc(O)c1
outcome [20]: inactive
